Consider 67 compounds from PubChem BioAssay AID651658 (Broad Institute, 2012).

“And” between values parts separate entries of the source, which are not always exact repeats. Equal values may be shown once. About 5,100 (1.5%) of roughly 340,000 compounds were called active.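 The calls were made as follows: active = mean Tm shift, scaled 0 neutral to 100 positive control, at about 1.3% or above, every replicate too (limit read from the data); inconclusive = no clear call, values can overlap the other calls; inactive = the rest.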 This excerpt belongs to a sample that is enriched for actives.

Sequence of Fibroblast growth factor 22 (Homo sapiens) (Q9HCT0 whole entry, looked up): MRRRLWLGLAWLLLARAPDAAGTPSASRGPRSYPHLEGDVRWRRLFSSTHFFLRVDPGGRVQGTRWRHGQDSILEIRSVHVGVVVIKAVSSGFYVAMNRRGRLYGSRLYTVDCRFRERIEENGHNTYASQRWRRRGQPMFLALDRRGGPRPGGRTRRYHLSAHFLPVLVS

The test has as its target Fibroblast growth factor 22 (Homo sapiens) (UniProt Q9HCT0). Put plainly: FGF22 ligand-induced thermal stabilization – biophysical, thermal shift, single point, FGF22 synaptogenesis inhibitor project, primary screen (AID 651658). The note with it: recombinant FGF22 thermal shift, SYPRO orange fluorescence; at 9.99 µM; hits give high values; percent of sucrose octasulfate shift, DMSO zero.
As for `COc1ccc(/C(C)=N/NC(=O)c2ccc3nc[nH]c3c2)cc1`, the activity (Tm shift, normalised) is 0.005% (inactive).

Consider `COc1ccc(NC(=O)O[C@@H](c2ccc(OCCO)cc2)[C@@H](C)CCO)cc1`, for which the activity (Tm shift, normalised) was -1.48% (inactive).

Turning to `COc1ccc(S(=O)(=O)Nc2ccc3c(c2)C(=O)N([C@H](C)CO)C[C@@H](C)[C@H](CN(C)C(=O)c2ccncc2)OCCCC[C@@H](C)O3)cc1`, the activity (Tm shift, normalised) was -0.014% (inactive).

Turning to `O=C(C[C@H]1C[C@@H]2c3cc(NC(=O)C4CCC4)ccc3O[C@@H]2[C@H](CO)O1)NCCN1CCCCC1`, the activity (Tm shift, normalised) is 0.001% (inactive).

Take `CCOc1ccc(/C=C(/C#N)c2nnc(N3CCOCC3)n2-c2ccccc2)cc1OC`: the activity (Tm shift, normalised) is -0.121% (inactive).

Take `Cn1c(=O)cc(OCC(=O)N2CCN(c3ccccc3F)CC2)c2ccccc21`: the activity (Tm shift, normalised) was 44% (active).

`CN1C(=O)c2cc(NC(=O)c3ccc(F)cc3)ccc2OC[C@H]2O[C@H](CC(=O)N3CCOCC3)CC[C@@H]21`: the activity (Tm shift, normalised) was -0.26% (inactive).

On to `COc1ccc2c3c(n(C)c2c1)[C@H](CO)N(Cc1ccccc1)CC31CN(C(=O)c2ccccc2F)C1`, for which the activity (Tm shift, normalised) is -0.032% (inactive).

With `CCC(=O)N1CCCCN2[C@H](CO)[C@@H](c3ccc(-c4cccnc4)cc3)[C@H]2C1`, the activity (Tm shift, normalised) was 0.191% (inactive).

Take `COc1ccc(-c2ccccc2[C@H]2[C@@H](CO)N(C(=O)C3CCC3)[C@H]2C#N)cc1`: the activity (Tm shift, normalised) is -0.131% (inactive).

With `COc1ccc(CN2CCNC(=O)C2CC(=O)N(C)Cc2ccccn2)cc1OC` (configuration not stated), the activity (Tm shift, normalised) was 0.398% (inactive).

As for `CC(C)Oc1ccccc1C(=O)NC(CO)C(=O)O` (configuration not stated), the activity (Tm shift, normalised) is 42.8% (inactive).

`O=C(C[C@H]1C[C@@H]2c3cc(NC(=O)c4ccc5c(c4)OCO5)ccc3O[C@@H]2[C@@H](CO)O1)NCc1cccnc1`: the activity (Tm shift, normalised) was -0.297% (inactive).

With `CO[C@@H]1CN(C)C(=O)c2cc(NS(C)(=O)=O)ccc2OC[C@@H](C)N(C(=O)C2CCC2)C[C@@H]1C`, the activity (Tm shift, normalised) is -0.13% (inactive).

`C[C@H]1CN([C@@H](C)CO)C(=O)CCCn2nncc2CO[C@H]1CN(C)S(=O)(=O)c1ccccc1C#N`: the activity (Tm shift, normalised) was -0.016% (inactive).

As for `CC(=O)c1c(-c2ccccc2)c2ccccc2[nH]c1=O`, the activity (Tm shift, normalised) was 43.2% (active).

Take `CO[C@H]1CN(C)C(=O)c2ccc(NC(=O)C3CCCC3)cc2OC[C@H](C)N(C(=O)CC2CC2)C[C@@H]1C`: the activity (Tm shift, normalised) is 0.031% (inactive).

As to `O=C(N[C@@H]1CC[C@@H](CC(=O)N2CCc3ccccc3C2)O[C@H]1CO)C1CCC1`, the activity (Tm shift, normalised) is -0.096% (inactive).

Turning to `CCCOc1ccc(-c2c(C(=O)N/N=C/c3ccco3)nnn2-c2nonc2N)cc1`, the activity (Tm shift, normalised) is -0.098% (inactive).

Consider `O=C(Cc1ccncc1)NCC[C@H]1CC[C@@H](NC(=O)Nc2ccc(Cl)cc2)[C@@H](CO)O1`, for which the activity (Tm shift, normalised) was -0.005% (inactive).

In the case of `COc1cccc(C2CC(c3ccccc3)=NN2S(=O)(=O)c2ccccc2)c1OC` (configuration not stated), the activity (Tm shift, normalised) is 44% (active).

On to `O=C(Nc1ccccc1C(=O)Nc1ccncc1)c1ccc([N+](=O)[O-])cc1`, for which the activity (Tm shift, normalised) was -0.016% (inactive).

Take `COc1ccc2c3c(n(C)c2c1)[C@H](CO)N(CC1CC1)CC31CCN(C(=O)c2ccccc2)CC1`: the activity (Tm shift, normalised) was -0.078% (inactive).

For `O=C1OCC2=C1C(c1ccccc1)CC(=O)N2c1cccc(F)c1` (configuration not stated), the activity (Tm shift, normalised) is 43.2% (active).

As to `O=C(CSCc1ccc([N+](=O)[O-])cc1)Nc1cccc(C(=O)Nc2ccccc2C(=O)O)c1`, the activity (Tm shift, normalised) was -0.059% (inactive).

As to `COC(=O)c1ccc(CN2CCN(CCCc3ccccc3)C(CCO)C2)cc1` (configuration not stated), the activity (Tm shift, normalised) is 43.7% (active).

With `CCC(=O)Nc1ccc(C(=O)N2CCN(C(=O)c3ccco3)CC2)cc1`, the activity (Tm shift, normalised) was 44.4% (active).

As for `COc1ccc(CNC(=O)CCN2C(=O)c3ccccc3C2=O)cc1`, the activity (Tm shift, normalised) was -0.249% (inactive).

`O=C(Nc1ccccc1Cl)N1CCN(c2ccc3nncn3n2)CC1`: the activity (Tm shift, normalised) is 0.014% (inactive).

With `CC(=O)C12CC(C)=C(C)CC1CC1C3CCC4=CC(=O)CCC4(C)C3CCC12C` (configuration not stated), the activity (Tm shift, normalised) is -0.095% (inactive).

In the case of `CC1CCCN(CC(O)COc2ccc3c(c2)OCO3)C1` (configuration not stated), the activity (Tm shift, normalised) is 0.154% (inactive).

Regarding `CC=Cc1ccc2n(c1=O)C[C@@H]1[C@@H](CO)[C@H](C(=O)NCCC)[C@H]2N1C(=O)C1CC1` (mixture of isomers), the activity (Tm shift, normalised) is -0.404% (inactive).

For the compound `CC=Cc1ccc2n(c1=O)C[C@@H]1[C@@H](CO)[C@H](C(=O)N(C)C)[C@H]2N1CCc1ccccc1` (mixture of isomers), the activity (Tm shift, normalised) was -0.034% (inactive).

Take `COC(=O)[C@@H]1[C@@H](CO)[C@@H]2Cn3c(ccc(-c4ccc(OC)cc4)c3=O)[C@@H]2N1S(C)(=O)=O`: the activity (Tm shift, normalised) was -0.206% (inactive).

`C=CCn1cc(-c2cccc(C(F)(F)F)c2)cc(C#N)c1=O`: the activity (Tm shift, normalised) is 42.9% (active).

Take `C[C@H]1CN([C@@H](C)CO)C(=O)c2cc(NC(=O)Nc3ccccc3)ccc2O[C@H]1CN(C)C(=O)Nc1ccc(F)cc1`: the activity (Tm shift, normalised) was 0.055% (inactive).

Consider `NS(=O)(=O)c1ccc(NC(=O)COC(=O)CCc2c[nH]c3ccccc23)cc1`, for which the activity (Tm shift, normalised) is 43.3% (active).

Take `CCOc1ccc(/C=N\NC(=O)c2c(C)nc3cc(C)ccn23)cc1`: the activity (Tm shift, normalised) was -0.098% (inactive).

On to `COc1ccc(NC(=O)N(C)C[C@@H]2OCCCC[C@@H](C)Oc3ccc(NC(=O)C4CCCCC4)cc3C(=O)N([C@@H](C)CO)C[C@@H]2C)cc1`, for which the activity (Tm shift, normalised) is -0.291% (inactive).

`CCC(=O)N1C[C@@H](C)[C@H](OC)CN(C)C(=O)c2ccc(NC(=O)COC)cc2OC[C@@H]1C`: the activity (Tm shift, normalised) was 0.031% (inactive).

In the case of `CCOc1ccc(S(=O)(=O)NCCC(=O)N2CCCCCCC2)cc1`, the activity (Tm shift, normalised) is 0.162% (inactive).

Take `O=C(c1ccncc1)N1CC2(C1)[C@@H](c1ccccc1)[C@H](CO)N2C(=O)c1ccncc1`: the activity (Tm shift, normalised) is -0.088% (inactive).

On to `CN(C)C(=O)c1ccc(-c2ccc([C@@H]3[C@H](C#N)N(C(=O)C4CC4)[C@H]3CO)cc2)cc1`, for which the activity (Tm shift, normalised) is 0.09% (inactive).

On to `Cc1cc(C)cc(N(CC(=O)NC2CCCC2)C(=O)CCC(=O)Nc2cc(C)on2)c1`, for which the activity (Tm shift, normalised) is -0.343% (inactive).

`CO[C@H]1CN(C)C(=O)c2cc(NC(=O)Nc3ccc4c(c3)OCO4)ccc2OC[C@@H](C)NC[C@@H]1C`: the activity (Tm shift, normalised) was -0.132% (inactive).

`O=C(c1cccnc1)N1CCCCN2[C@@H](CO)[C@H](c3ccc(C#Cc4ccccc4)cc3)[C@@H]2C1`: the activity (Tm shift, normalised) is -0.469% (inactive).

In the case of `CCN(CC)S(=O)(=O)c1ccc(N2CCCC2)c(NS(=O)(=O)c2cccs2)c1`, the activity (Tm shift, normalised) is -0.637% (inactive).

For `CCC(C)N(C(=O)COC(=O)c1nc(Cl)ccc1Cl)C1CCS(=O)(=O)C1` (configuration not stated), the activity (Tm shift, normalised) was 0.546% (inactive).

Turning to `CNC(=O)C[C@H]1CC[C@H]2[C@H](COc3ccc(NC(=O)c4cccc(F)c4)cc3C(=O)N2C)O1`, the activity (Tm shift, normalised) is -0.14% (inactive) and 0.048% (inactive).

For the compound `Cc1cc(C)n(-c2nnc(N3CCN(c4ccccc4)CC3)nn2)n1`, the activity (Tm shift, normalised) was 0.536% (inactive).

As to `C/C=C/c1ccc([C@@H]2[C@H](CO)N(CC3CCOCC3)C23CN(S(=O)(=O)CC)C3)cc1`, the activity (Tm shift, normalised) is -0.282% (inactive).

On to `COc1ccc(C(=O)CCc2ccccc2O)c(OC)c1`, for which the activity (Tm shift, normalised) was -0.131% (inactive).

Take `CCC(=O)N1C[C@@H](C)[C@@H](OC)CN(C)C(=O)c2ccc(NC(=O)c3ccccc3)cc2OC[C@H]1C`: the activity (Tm shift, normalised) is -0.17% (inactive).

For `OCCC1CN(Cc2ccc(Oc3ncccn3)cc2)CCN1CCc1ccccc1` (configuration not stated), the activity (Tm shift, normalised) was 0.032% (inactive).

Take `Cc1ccc(S(=O)(=O)NCC(=O)NNC(=O)c2ccc(Br)cc2)cc1C`: the activity (Tm shift, normalised) is 43.7% (active).

Take `S=c1[nH]nc(COc2ccccc2)n1-c1ccccc1`: the activity (Tm shift, normalised) is 43.8% (active).

With `C[C@@H]1CCCCO[C@@H](CN(C)Cc2ccncc2)[C@H](C)CN([C@H](C)CO)C(=O)c2cc(NC(=O)Cc3ccccc3)ccc2O1`, the activity (Tm shift, normalised) was 25.7% (active).

Take `C[C@@H]1CN([C@@H](C)CO)S(=O)(=O)c2ccc(/C=C/c3ccccc3)cc2O[C@H]1CN(C)C(=O)C1CC1`: the activity (Tm shift, normalised) was -0.835% (inactive).

In the case of `Cc1ccc(S(=O)(=O)N(C)C[C@@H]2OCCCC[C@@H](C)Oc3ccc(NS(=O)(=O)c4ccc(F)cc4)cc3C(=O)N([C@H](C)CO)C[C@H]2C)cc1`, the activity (Tm shift, normalised) was -0.311% (inactive).

Turning to `Cc1c(CCOC(=O)CC23CC4CC(CC(C)(C4)C2)C3)sc[n+]1Cc1ccc([N+](=O)[O-])cc1`, the activity (Tm shift, normalised) is -0.223% (inactive).

For `COCC(=O)N1[C@@H](CO)[C@H](c2ccccc2)C12CN(C(=O)NC1CCCCC1)C2`, the activity (Tm shift, normalised) was 0.045% (inactive).

With `C[C@@H]1CCCCO[C@@H](CN(C)Cc2ccncc2)[C@@H](C)CN([C@@H](C)CO)C(=O)c2cc(NC(=O)Nc3ccc(F)cc3)ccc2O1`, the activity (Tm shift, normalised) was -0.232% (inactive).

On to `Cc1cc(C(=O)COC(=O)C2CC2)c(C)n1-c1ccc(F)cc1`, for which the activity (Tm shift, normalised) was 0.711% (inactive).

On to `CCc1nc2ccccc2c(C(=O)NCc2ccc(OC)cc2)c1C`, for which the activity (Tm shift, normalised) is 43.4% (active).

Consider `CCOC(=O)CNC(=O)/C(=C\c1ccc(F)cc1)NC(=O)c1ccccc1`, for which the activity (Tm shift, normalised) is 0.033% (inactive).

Consider `COc1ccccc1NC(=O)N1[C@H](C#N)[C@H](c2ccccc2)[C@H]1CO`, for which the activity (Tm shift, normalised) was 1.69% (active).

In the case of `CC1(C)CC(=O)C(CC(=O)N2CCC(Cc3ccccc3)CC2)C(=O)C1`, the activity (Tm shift, normalised) is 41.9% (inactive).
